Hit rate of the full screen: of about 16,000 compounds, about 5,100 (32%) were called active. Another 25% or so got no clear call; they are omitted. This is one part of the list. A number with no mark means an inactive call. Calls follow the shape of the dose curve; as a rule, active = well fitted curve in the direction sought with a large enough effect; inconclusive = small, poorly fitted or top-dose-only effect, or effect the other way; inactive = no such curve, though single readings can be large or run the other way.
molecular target: Cytochrome P450 3A4 (Homo sapiens) (UniProt P08684); experiment: Cytochrome panel assay with activity outcomes; conditions: recombinant CYP, pro-luciferin dealkylation, luminescence, p450-cyp3a4; series mostly up to 57.1 µM
Sequence (P08684 whole entry, looked up): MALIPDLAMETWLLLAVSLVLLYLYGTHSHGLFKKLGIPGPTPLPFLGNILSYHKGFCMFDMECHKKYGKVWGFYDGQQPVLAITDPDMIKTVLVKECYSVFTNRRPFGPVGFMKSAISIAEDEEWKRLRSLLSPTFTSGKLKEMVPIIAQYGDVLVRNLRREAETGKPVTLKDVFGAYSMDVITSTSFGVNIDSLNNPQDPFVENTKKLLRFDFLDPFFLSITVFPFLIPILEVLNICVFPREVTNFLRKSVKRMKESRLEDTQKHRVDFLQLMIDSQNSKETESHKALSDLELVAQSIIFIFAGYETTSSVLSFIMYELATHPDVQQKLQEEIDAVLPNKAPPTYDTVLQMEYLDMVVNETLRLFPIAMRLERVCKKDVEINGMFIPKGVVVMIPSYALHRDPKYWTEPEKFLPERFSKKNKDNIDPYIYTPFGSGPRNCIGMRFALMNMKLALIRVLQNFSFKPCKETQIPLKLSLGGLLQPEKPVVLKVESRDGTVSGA
% is scaled to controls: 0 for no effect and ±100 for the full control effect.

Row | Structure (SMILES) | AC50 | activity, negative = inhibition
1 | O=S(=O)(NCc1cc(-c2ccccc2Cl)no1)c1ccccc1 | inactive | –
2 | COc1ccccc1NCc1nnc(SCC(=O)N/N=C/c2ccco2)n1-c1ccc(Cl)cc1Cl | 5.01 µM (active) | –
3 | CCC(C)N1C(=O)C2C(C(=O)Nc3cccc(OC)c3)C3C=CC2(O3)C1C(=O)NC1CCCCC1C (stereo not drawn) | 15.8 µM (active) | –
4 | CCC(=O)Nc1nonc1-c1nc2ccccc2n1N(C(=O)CC)C(=O)CC | 22.4 µM (active) | –
5 | Cc1noc(NS(=O)(=O)c2ccc(N)cc2)c1C | inactive | –
6 | Cc1ccc(C(=O)C(OC(=O)CCC(=O)Nc2cccc(C)c2)c2ccccc2)cc1 (stereo not drawn) | 25.1 µM (active) | –
7 | CCOC(=O)c1c(C(C)(C)C)oc2ccc(O)cc12 | inactive | –
8 | CN1CCN(c2ncc3nc(-c4cccc(C#N)c4)c(=O)n(C)c3n2)CC1 | inactive | –
9 | CCCCc1cc(=O)oc2cc(OCC(=O)N(CC)CC)ccc12 | inactive | –
10 | CNC(=O)CCc1nc(-c2ccc(C(C)(C)C)cc2)no1 | inactive | –
11 | Nc1nc(N)[n+]([O-])c(N)c1NCO | – | -2.59% [at 11.4 µM]
12 | O=c1c(-c2nnc(SCc3ccc(Cl)c(Cl)c3)o2)cccn1Cc1ccccc1 | 20 µM (active) | –
13 | Cc1ccc(-n2c(C)nnc2SCC(=O)N2CCc3ccccc3C2)cc1C | 8.91 µM (active) | –
14 | COC(=O)c1[nH]c2cc(OC)ccc2c1NC(=O)CCN1CCSCC1 | – | 1.53% [at 2.29 µM]
15 | N[C@@H](CSC(=O)c1ccccc1)C(=O)O | – | -4.21% [at 11.4 µM]
16 | CO[C@H]1COC(=O)CCC[C@H](C)[C@@H](OC)COC(=O)C/C=C\[C@@H]1C | – | -19.5% [at 11.4 µM]
17 | Cc1[nH]n(C(C)(C)C)c(=O)c1Sc1ccc(Cl)cc1 | 15.8 µM (active) | –
18 | CN(C)C(=O)c1ccc(-c2cncnc2NCc2cccnc2)cc1 | 5.01 µM (active) | –
19 | Cc1ccc(NC(=O)/C(=C\c2cccc([N+](=O)[O-])c2)NC(=O)c2cccs2)cc1 | 0.398 µM (active) | –
20 | COC(=O)c1ccc(Cl)c(NC(=O)c2ccc(-c3ccccc3)cc2)c1 | – | 0.213% [at 2.29 µM]
21 | COc1ccccc1NC(=O)Cn1cncc1-c1ccc([N+](=O)[O-])cc1 | 14.1 µM (active) | –
22 | CSc1nc(C)c(CCOC(=O)c2ccccc2)c(=O)[nH]1 | inactive | –
23 | CCCCCSc1nncc(=O)[nH]1 | – | 2.96% [at 11.4 µM]
24 | COCCn1c(=O)c(-c2cn(C)c3ccccc23)nc2cnc(Oc3ccc(OC)cc3)nc21 | 3.98 µM (active) | –

Row | Structure (SMILES) | AC50 | activity, negative = inhibition
25 | O=C(N/N=C/c1ccncc1)c1cc2c(ccc3ccccc32)o1 | 1.41 µM (active) | –
26 | CNc1nc(C)cc(C)c1S(=O)(=O)c1ccc(C)cc1 | 4.47 µM (active) | –
27 | O=C(NCc1cn(-c2ccccc2)nc1-c1ccccc1)c1cc([N+](=O)[O-])cc([N+](=O)[O-])c1 | 2.51 µM (active) | –
28 | Cc1ccc(C)c(NC(=O)C2(C)CC3c4ccccc4C2c2ccccc23)c1 (stereo not drawn) | 2.24 µM (active) | –
29 | Clc1ccccc1NN(Cc1ccncc1)c1ccccc1Cl | 0.251 µM (active) | –
30 | O=C(C(NS(=O)(=O)c1cccs1)c1ccccc1)N1CCN(c2ccccc2)CC1 (stereo not drawn) | 3.16 µM (active) | –
31 | COc1ccc(-c2cc(C(F)(F)F)nc(NC3CCCC3)n2)cc1OC | 25.1 µM (active) | –
32 | CC12CCC(C(=O)O)(C/C1=N\O)C2(C)C (stereo not drawn) | inactive | –
33 | C/C(=C\C(=O)c1ccc(Br)cc1)NCc1ccc2c(c1)OCO2 | 2.51 µM (active) | –
34 | Cc1ccc(C)c(NC(=O)Cn2c([N+](=O)[O-])cnc2C)c1 | inactive | –
35 | COc1ccc([N+](=O)[O-])cc1NC(=O)CC(C)c1ccccc1 (stereo not drawn) | 7.08 µM (active) | –
36 | C[C@@](N)(C(=O)O)c1ccc(P(=O)(O)O)cc1 | inactive | –
37 | Cn1c([N+](=O)[O-])cnc1COC(N)=O | – | -5.99% [at 25.6 µM]
38 | Cc1ccc(-c2ccc(/C=N\NC(=O)c3cc4c(ccc5ccccc54)o3)o2)cc1[N+](=O)[O-] | inactive | –
39 | Cc1ccc(CSc2nnc3c(n2)OC2(Nc4ccccc4-3)C(=O)Nc3ccc(F)cc32)cc1 (stereo not drawn) | – | -12.4% [at 2.29 µM]
40 | CCOc1ccc(OCCOc2ncnc3ccccc23)cc1 | – | -3.65% [at 2.29 µM]
41 | Cc1cc(C(C)(C)C)cc(CNC2CCCCC2)c1O | – | -20.7% [at 11.4 µM]
42 | CCCCn1nc2cc(C(=O)NCC3CC3)ccc2c1OCC | inactive | –
43 | COc1ccc(NC(=O)COC(=O)c2c(-c3ccccc3)noc2C)cc1 | 7.08 µM (active) | –
44 | COc1cc(OC)cc(C(=O)Nc2ccccc2C(=O)N2CCCC2)c1 | – | -8.41% [at 2.29 µM]
45 | CC12CC[C@@H]3c4ccc(OP(=O)(O)O)cc4CCC3C1CCC2=O (stereo partly drawn) | – | 5.91% [at 11.4 µM]
46 | CCS(=O)(=O)N1CCC(C(=O)NCCN2CCN(Cc3ccccc3)CC2)CC1 | inactive | –
47 | COc1ccccc1N1CCN(CCCCNC(=O)c2ccc3ccccc3c2)CC1 | inactive | –
48 | CC(C)N=C(N)/N=C(\N)Nc1ccc(Cl)cc1 | inactive | –

— PubChem BioAssay AID1851 (National Center for Advancing Translational Sciences (NCATS), 2009)
